The source of these data is PubChem BioAssay (EPA / NIEHS).

Structures are written as SMILES. Results filed as inconclusive are left out. Active and inactive are the calls of the source. Rule for the calls, unless noted: active = hit-call score of the fitted dose curve at least 0.9, where 1 is the maximum; inconclusive = response in the unintended direction; inactive = score below 0.9.

The AC50 is the midpoint of the concentration-response curve, whichever way the signal moves.

A short description of experiment [1]: Tanguay_ZF_120hpf_TR_legacy: (Legacy) Oregon State University Tanguay Lab 120 Hour Post-fertilization zebrafish Assay for Touch Response (AID 2283667). In a few lines: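 Readout is presence or absence of touch response in 120 hpf zebrafish larvae, assessed by brightfield observation after continuous static exposure at 28C. Final vehicle was 0.64% (vol/vol) DMSO.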

A short description of experiment [2]: CCTE_Padilla_ZF_144hpf_TERATOSCORE: (Legacy) CCTE's 144 Hour Post-fertilization zebrafish Assay Teratoscore, Padilla Lab (AID 2283679; active = hit-call score of the fitted dose curve at least 0.9, where 1 is the maximum; inactive = score below 0.9;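 for AC50: zebrafish embryos with chorions exposed by immersion from 6-8 hpf to 5 dpf with daily renewal; teratogenicity score from eye scoring of death hatching and malformations at 144 hpf; higher score means more developmental defects relative to DMSO baseline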). Put shortly: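 Larvae scored by eye at 144 hpf for death, hatching and malformations after a day in clean Hanks'. Before that, daily-renewed exposure at 80 uM (0.4% DMSO, 26C) from roughly 6-8 hpf through 5 dpf, 4 embryos per chemical.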

A short description of experiment [3]: STM_H9_OrnithineISnorm_perc: Stemina devTOX quickPredict H9 human embryonic stem cell (hESC)-based Assay for Ornithine (ORN) Metabolite Biomarker, Normalized (AID 2283712; active = hit-call score of the fitted dose curve at least 0.9, where 1 is the maximum; inactive = score below 0.9;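 note: ornithine released into spent medium during last day measured by mass spectrometry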). Put shortly: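 UPLC-HRMS readout: endogenous ornithine EIC area / 13C-ORN internal standard, then % of 0.1% DMSO median. H9 hESCs (pluripotent), 72h exposure, re-dosed with fresh media q24h; last 24-h spent media, deproteinized in 40% acetonitrile.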

A short description of experiment [4]: STM_H9_CystineISnorm_perc: Stemina devTOX quickPredict H9 human embryonic stem cell (hESC)-based Assay for Cystine (CYSS) Metabolite Biomarker, Normalized (AID 2283713; active = hit-call score of the fitted dose curve at least 0.9, where 1 is the maximum; inactive = score below 0.9). Put shortly:
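UPLC-HRMS read-out: endogenous cystine peak area in spent medium, normalized to isotope-labeled internal standard and to median of 0.1% DMSO controls. Pluripotent H9 cells, 72h exposure, daily medium/compound replenishment; medium from last 24h sampled.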

The nature of experiment [5]: STM_H9_OrnCyssISnorm_ratio: Stemina devTOX quickPredict H9 human embryonic stem cell (hESC)-based Assay for Ornithine (ORN):Cystine (CYSS) Ratio (AID 2283714). Put shortly:
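H9 hESC, 72h, q24h re-dose; last-day media → acetonitrile deproteinization → UPLC-HRMS. ORN:CYSS ratio from isotope-normalized EIC areas, vs 0.1% DMSO; MTX references on each plate.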

Experiment [6] is described as follows: CEETOX_H295R_MTT_cell_viability: Viability Assessment in the CeeTox HT-H295R MTT Assay (AID 2283718; active = hit-call score of the fitted dose curve at least 0.9, where 1 is the maximum; inactive = score below 0.9;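 for AC50: curve fitted both ways so AC50 may mark viability loss or gain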). Put shortly:
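H295R cells prestimulated 48 h with 10 uM forskolin, then exposed 48 h to test chemical (0.1% DMSO final). Viability by MTT (0.5 mg/ml, 4 h, 37 C), absorbance 570/650 nm; percent change versus DMSO, bidirectional fit.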

Experiment [7] can be described thus: Tanguay_ZF_120hpf_ActivityScore_legacy: (Legacy) Oregon State University Tanguay Lab 120 Hour Post-fertilization zebrafish Assay Score for Activity (AID 2283742).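 For AC50: dechorionated Tropical 5D wild-type zebrafish embryos held singly per well; static exposure from 6 hpf until 120 hpf at 28 °C.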 Put shortly: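 In this whole-embryo screen, dechorionated zebrafish were exposed from 6 hpf until 120 hpf at 28C under a 0.64% DMSO vehicle. Developmental malformations and death were recorded by brightfield microscopy as binary endpoints.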

Experiment [8] relates to Thyroperoxidase (TPO), gene 54314. The experiment is described as follows: CCTE_Simmons_AUR_rTPO: CCTE's Amplex UltraRed Assay for Thyroperoxidase (TPO) Inhibition, Simmons Lab (AID 2283662). Put shortly: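 Rat thyroid microsomal TPO + 25 uM AUR in 200 mM K phosphate; cpd 5 nM–87.5 uM [final], 8 conc, 0.5% DMSO; 300 uM H2O2 starts rxn; 37C dark 30 min; endpoint FI 544/590 nm; n=3.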

Experiment [9] can be described thus: CCTE_Simmons_CellTiterGLO_HEK293T: Viability Assessment in CCTE's Assays for Thyroperoxidase (TPO) Inhibition, Simmons Lab (AID 2283665).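 For AC50: cells exposed to compound for 24 h before readout; actives reduce ATP signal below DMSO vehicle meaning cytotoxicity.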 In a few lines:
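Luminescent ATP readout (CellTiter-Glo, 20 min at room temperature) after 24 hr exposure of HEK293T cells to 5 nM–87.5 uM final compound; signal loss relative to DMSO vehicle indicated cytotoxicity; dichlone titrated as positive control.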
Background: In ATP-based viability assays light output follows the ATP content of the culture.

Experiment [10] relates to Thyroperoxidase (TPO), gene 445522. Nature of the experiment: CCTE_Simmons_GUA_TPO: CCTE's Guaiacol Assay for Thyroperoxidase (TPO) Inhibition, Simmons Lab (AID 2283750). In a few lines:
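Porcine thyroid microsomes (25 ug) in 200mM potassium phosphate, preincubated 30 s at 37C with compound (8 concentrations, 5 nM–87.5 uM) and 35mM guaiacol; 1mM H2O2 starts reaction. Absorbance change at 450nm over first 80 s; loss of signal versus DMSO, three replicates.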

A short description of experiment [11]: ArunA_CellTiter_hNC: Viability Assessment in the ArunA Biomedical's Oris Neural Crest (hNC) Cell Migration Assay (AID 2283752). In a few lines: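 hNC cells (H9 ESC-derived), 60,000/well, Matrigel, LIF + bFGF medium; 16 h 37C attachment; 72 h compound in test medium; CellTiter Aqueous One read-out; loss-of-signal vs DMSO baseline.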
A short description of experiment [12]: ArunA_Migration_hNP: ArunA Biomedical's Oris Neuroprogenitor (hNP) Cell Migration Assay (AID 2283754). Put shortly: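 Readout is calcein-AM fluorescence (ex494/em517) of cells migrating into the detection zone, relative to DMSO. hNP1 cells (H9-derived) grown on Matrigel behind stoppers 16 h, then stoppers pulled and chemical applied 72 h; cytochalasin D as control.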

Experiment [13] in a line: ArunA_Migration_hNC: ArunA Biomedical's Oris Neural Crest (hNC) Cell Migration Assay (AID 2283755). In a few lines: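 Calcein-AM fluorescence (ex494 nm/em 517 nm) in the stopper-defined detection zone quantifies migration of hNC cells after 72 h chemical exposure; 60,000 cells/well plated on Matrigel with LIF and bFGF, 16 h pre-incubation. DMSO baseline.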
Experiment [14] is described as follows: ArunA_NOG_NeuriteLength: ArunA Biomedical's Neurite Outgrowth (NOG) Assay for Neurite Length (AID 2283757). Put shortly:
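Total neurite length per neuron, from traced βIII-tubulin-labelled processes longer than 10 um on viable Hoechst-gated cells, was scored as decrease from DMSO. Cells were hESC (H9)-derived neurons given 48 h chemical exposure immediately after seeding.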

Experiment [15] can be described thus: ArunA_NOG_NeuritesPerNeuron: ArunA Biomedical's Neurite Outgrowth (NOG) Assay for Neurites Per Neuron (AID 2283758). Put shortly:
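Differentiated human H9-derived neurons exposed to chemicals for 48 h from seeding, then stained with Hoechst and βIII-tubulin/DyLight 488. Automated imaging counted neurites (processes >10 um) per valid neuron; loss of signal versus DMSO scored.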

Experiment [16] can be described thus: ArunA_NOG_BranchPointsPerNeurite: ArunA Biomedical's Neurite Outgrowth (NOG) Assay for Branch Points Per Neurite (AID 2283759). In a few lines:
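Automated image analysis traced neurites (processes >10 um) from valid cell bodies after Hoechst and βIII-tubulin staining. hNN cells from H9 embryonic stem cells, 48 h exposure. Fitted bidirectionally against DMSO.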

For `CCCCCOC(=O)c1ccccc1C(=O)OCCCCC`, the compound was called inactive in [1], in experiment [3], in experiment [6] and in experiment [7]. Besides, the AC50 was 4.55 µM (active) in [2], 19.8 µM (active) in [4] and 21.9 µM (active) in [5].
As to `N#CC(Br)(Br)C(N)=O`, the compound was classed as inactive in [8], in experiment [9], in experiment [1] and in [7].
As for `[Cl-].[Cl-].[Hg+2]`, the AC50 in experiment [9] was 0.939 µM (active); in [1], 1.15 µM (active); in experiment [2], 0.0826 µM (active); in [3], 1.34 µM (active); in [4], 0.882 µM (active); in experiment [5] it was 0.995 µM (active). Besides, the values for the AC50 in [7] and in experiment [10] were 4.32 µM (active) and 389 µM (active), respectively.
As to `CCNS(=O)(=O)C(F)(F)C(F)(F)C(F)(F)C(F)(F)C(F)(F)C(F)(F)C(F)(F)C(F)(F)F`, the AC50 was 17 µM (active) in experiment [1], 43.5 µM (active) in experiment [2] and 31.2 µM (active) in [7].
Consider `ClCCOCCCl`, for which the compound was classed as inactive in experiment [1] and in [7].
On to `COc1cc(C=O)cc2c1[C@H](COC(N)=O)[C@]1(OC(C)=O)ON2C[C@H]2[C@@H]1N2C(C)=O`, for which the outcome in experiment [2] was inactive. Besides, the AC50 is 0.00101 µM (active) in [3], 0.0003 µM (active) in [4], 0.000797 µM (active) in experiment [5] and 23.4 µM (active) in experiment [7].
Consider `Clc1ccccc1Cl`, for which the compound was called inactive in [1] and in [7].
Regarding `c1ccc(N=Nc2ccccc2)cc1`, the outcome in experiment [6] and in experiment [7] was inactive.
On to `O=C(Oc1ccc(Br)cc1)N1CCN2CCC1CC2`, for which the compound was classed as inactive in experiment [7].
For the compound `[As]#[In]`, the compound was classed as inactive in experiment [1], in experiment [6] and in [7].
`C[N+](C)(C)CC1CO1` (configuration not stated): the result in experiment [1] and in [7] was inactive. Besides, the AC50 was 21 µM (active) in experiment [3], 11 µM (active) in experiment [4] and 16.5 µM (active) in experiment [5].
With `CC(C)N(Cc1ccccc1)C(=O)C(C)(C)C`, the result in [1], in experiment [6] and in [7] was inactive.
As to `c1ccc(C2CO2)cc1` (configuration not stated), the outcome in [1] and in [7] was inactive.
For `CNC(=O)Oc1cccc2c1OC(C)(C)C2`, the result in experiment [1], in experiment [3], in experiment [4], in [5] and in experiment [7] was inactive. Besides, in [6], the AC50 was 1.52 µM (active).
For `c1ccc2c(c1)-c1cccc3cccc-2c13`, the compound was called inactive in experiment [1], in [6] and in [7].
With `Clc1ccc(C(c2ccc(Cl)cc2)C(Cl)(Cl)Cl)cc1`, in experiment [2], the AC50 was 3.44 µM (active). The outcome in experiment [3], in experiment [4] and in experiment [7] was inactive.
Regarding `OCCCl`, the result in [1] and in experiment [7] was inactive.
Turning to `O=C(O)C1C2CCC(O2)C1C(=O)O` (configuration not stated), the compound was classed as inactive in experiment [7].
For the compound `CCOc1cccc(C2(N3CCN(c4ccccc4)CC3)CCC(C)CC2)c1` (configuration not stated), the outcome in experiment [1], in experiment [6] and in experiment [7] was inactive.
`OCCOCCO`: the result in experiment [1], in experiment [2] and in [7] was inactive.
Turning to `CCCCCCCCOC(=O)c1ccc(C(=O)OCCCCCCCC)c(C(=O)OCCCCCCCC)c1`, the compound was called inactive in experiment [1] and in experiment [7].
Consider `O=P(OCCCl)(OCCCl)OCCCl`, for which the outcome in experiment [3], in [4], in experiment [6], in experiment [7], in experiment [11] and in experiment [12] was inactive. In addition, the compound was called inactive in [13], in experiment [14], in experiment [15] and in experiment [16].
In the case of `CC(C)(OOC(C)(C)c1ccccc1)c1ccccc1`, the compound was called inactive in [1] and in experiment [7]. The AC50 in experiment [2] is 15.4 µM (active).
On to `Nc1ccc([N+](=O)[O-])cc1`, for which the outcome in [1] and in experiment [7] was inactive.
Take `CC(C)(C)OOC(=O)c1ccccc1`: in experiment [7], the result was inactive.
With `CS(=O)(=O)NC(=O)c1cc(Oc2ccc(C(F)(F)F)cc2Cl)ccc1[N+](=O)[O-]`, the outcome in experiment [1] and in experiment [7] was inactive. For the same compound, the AC50 in experiment [2] was 0.128 µM (active).
For the compound `CCN(CC)N=O`, the call in experiment [1], in [3], in [4] and in [7] was inactive.
`O=C1CCCO1`: the outcome in experiment [1], in [3], in experiment [4] and in experiment [7] was inactive.
On to `CC(C)(C)OOC(C)(C)CCC(C)(C)OOC(C)(C)C`, for which the compound was called inactive in experiment [1] and in [7].
As to `CCCSC(=O)N(CCC)CCC`, the outcome in experiment [1] and in [7] was inactive.
With `c1ccc2c(c1)oc1ccccc12`, the outcome in experiment [1] and in [7] was inactive.
As for `CC(C)(O)c1cnn2c(-c3ccc(F)c(-c4c(F)cccc4C#N)c3)cnc2n1`, the call in experiment [1], in experiment [6] and in experiment [7] was inactive.
